Compound activity deposited in PubChem BioAssay by National Center for Advancing Translational Sciences (NCATS).
Most compounds without a hit are left out; they make up all but 5.7% or so of the library.
BAZ2B inh – qHTS Assay for Inhibitors of BAZ2B. 4.4% of 360,000 active. Potency, µM (titrated, usually from 114 µM), for the others: at the top dose activity change, negative = inhibition, most hits filed as inhibitors. AID 504333, 2011. AlphaScreen BAZ2B-H3K14Ac peptide displacement. Bromodomain adjacent to zinc finger domain protein 2B (Homo sapiens), Q9UIF8; also: potency is read from the fitted curve at half-maximal effect; % is scaled to controls: 0 for no effect and ±100 for the full control effect; nearly all actives have a fitted effect of over 60% in size
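In this displacement format the biotinylated H3(5-23) peptide acetylated at Lys14 serves as ligand at 50 nM, with BAZ2B at 50 nM in PBS pH 7.4 containing 0.01% Tween-20. Donor and acceptor beads are 10 ug/mL final.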
L3MBTL1 block – qHTS Assay for the Inhibitors of L3MBTL1 | AlphaScreen L3MBTL1–H3K9me1 peptide binding | Potency, µM (doses to about 57.1 µM), for the others: top-dose activity, negative = inhibition, actives largely listed as inhibitors | 0.66% of 230,000 active | AID 485360, 2010; also: potency is read from the fitted curve at half-maximal effect; % is scaled to controls: 0 for no effect and ±100 for the full control effect; nearly all actives have a fitted effect of over 60% in size
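L3MBTL1 50 nM + b-AHA-H3(1-15)K9me1 75 nM, 30 min RT; compound added, 30 min RT; streptavidin donor/Ni-chelate acceptor beads 10 ug/mL each final, 30 min RT dark; AlphaScreen read.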
PI5P4K alpha inh – qHTS for Inhibitors of phosphatidylinositol 5-phosphate 4-kinase (PI5P4K); Phosphatidylinositol 5-phosphate 4-kinase type-2 alpha (Homo sapiens), P48426; PI5P4Kalpha enzyme, ADP-Glo luminescence, 60 min; active compounds read low; 1.2% of 330,000 active; max response, %; AID 652105, 2013; active = max response of -50% or lower; inconclusive = between -30% and -50%; inactive = -30% or higher; also: value at the top dose of about 77 µM; % is scaled to controls: 0 for no effect and ±100 for the full control effect
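Single end-point luminescence (ADP-Glo) quantified ADP from PI5P4Kalpha turnover; ATP 5 microM final, 1 h at RT, 0.1% CHAPS and 0.28 mM EGTA in HEPES pH 7.4.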
HP1b chromo inh – HTS for Inhibitors of HP1-beta Chromodomain Interactions with Methylated Histone Tails; Chromobox protein homolog 1 (Homo sapiens), P83916; AlphaScreen HP1-beta / biotin-H3K9me3 peptide binding; Potency, µM (highest dose often 114 µM), for the others: at the highest dose activity change, negative = inhibition, usual class: inhibitors; 0.56% of 390,000 active; also: potency is read from the fitted curve at half-maximal effect; nearly all actives have a fitted effect of over 70% in size
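HP1-beta protein (50 nM final) preincubated 30 min at room temperature with biotinylated H3(1-18)K9me3 peptide (50 nM) in PBS pH 7.4, 0.01% Tween-20, then compound added for 30 min. AlphaScreen streptavidin donor/nickel chelate acceptor beads (10 ug/mL final), 30 min dark, luminescence read.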
JMJD2E inh – qHTS Assay for Inhibitors of Human Jumonji Domain Containing 2E (JMJD2E); Lysine-specific demethylase 4E (Homo sapiens), B2RXH2; JMJD2E catalytic domain, FDH-coupled NADH fluorescence (FDH is formaldehyde dehydrogenase); Potency, µM (titrated, usually from 57.1 µM), for inactives: at the highest dose activity change, negative = inhibition, most hits filed as inhibitors; 1.6% of 230,000 active; active = well fitted inhibition curve with a large enough effect, not every such curve was filed as active; inconclusive = small, poorly fitted or top-dose-only effect, or another doubt; inactive = no such curve, though single readings can be large or run the other way;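 also: potency is read from the fitted curve at half-maximal effect; 0% = wells with enzyme and -100% = buffer wells without enzyme; nearly all actives have a fitted effect of over 50% in size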
JMJD2A Tudor – qHTS Assay for Inhibitors of JMJD2A-Tudor Domain | Lysine-specific demethylase 4A (Homo sapiens), O75164 | AlphaScreen JMJD2A-Tudor / H3K4me3 peptide binding | Potency, µM (titrated, usually from 114 µM), without a hit: top-dose activity change, negative = inhibition, actives largely listed as inhibitors | 4.4% of 390,000 active; also: potency is read from the fitted curve at half-maximal effect; % is scaled to controls: 0 for no effect and ±100 for the full control effect; nearly all actives have a fitted effect of over 50% in size
* = called active by the depositor; ? = inconclusive; / = no result shown; ! = not confirmed by another sample; [ ] = another dose, or the depositor's remark. Unless noted, calls follow the shape of the dose curve; as a rule, active = well fitted inhibition curve with a large enough effect; inconclusive = small, poorly fitted or top-dose-only effect; inactive = no such curve, though single readings can be large or run the other way.

SMILES | BAZ2B inh | L3MBTL1 block | PI5P4K alpha inh | HP1b chromo inh | JMJD2E inh | JMJD2A Tudor
Cc1ccccc1Cn1c(=O)n(CCCCC(=O)NCc2ccc3c(c2)OCO3)c(=O)c2ccccc21 | 2% | / | / | 41% | / | 3%
N#C/C(=C\c1ccccc1)c1nc(-c2cc3c(ccc4ccccc43)oc2=O)cs1 | 3% | / | / | 40% | / | 1%
O=C(CCC(C(=O)c1ccccc1)c1ccccc1)c1ccccc1 (configuration not stated) | / | / | 9 | / | / | /
O=C(c1ccc2c3c(cccc13)CC2)C1CCCN(Cc2ccncc2)C1 (configuration not stated) | ? | -3% | 2 | -8% | ? | 56µM*
Cc1cc(C2(c3ccc(O)c(C)c3)OC(=O)c3ccccc32)ccc1O | 50µM* | ? | ? | -25% | 1% | ?
CCN(CC)c1ccc(/C=N/Nc2ccccc2)c(O)c1 | 45µM* | -9% | / | 16µM* | 16µM* | 28µM*
O=C1c2ccccc2-c2onc3c(NCCO)cc(NC4CCCCC4)c1c23 | 3.5µM* | / | / | ? | / | 7.9µM*
C#CCOCCOCCOCCNc1nc(N2CCN(C(=O)[C@H]([C@@H](C)CC)n3cc([C@@H](N)Cc4ccc(O)cc4)nn3)CC2)nc(N2CCN(C(=O)[C@H](Cc3ccc(O)cc3)n3cc([C@@H](N)C(C)CC)nn3)CC2)n1 (some centres not stated) | 79µM* | -14% | -9 | 8% | -4% | 22µM*
COc1cc(C2Nc3cccc4cccc(c34)N2)cc(OC)c1O | ? | 22µM* | / | ? | 7% | ?
COc1cc(/C=C2\C(=N)N3N=C(N4CCOCC4)SC3=NC2=O)ccc1OC(=O)c1ccccc1 | 50µM* | -1% | -26 | -15% | / | ?
S=c1[nH]ncn1/N=C/c1cccc(Oc2ccccc2)c1 | -38% | / | -7 | ? | -9% | 45µM*
COc1ccc(CN(Cc2ccccc2)C(=O)CN2CCN(C)CC2)cc1COc1ccc(NC(C)=O)cc1 | / | / | / | -6% | / | 35µM*
O=C(NCc1cccc(F)c1)c1cccc(NC(=O)c2nsc3ccccc23)c1 | 2% | / | / | 28%[57 µM] | / | 3%
Nc1nc(N)c2nc(-c3ccccc3)c(N)nc2n1 | 12% | -2% | ? | 22% | ? | -20%
CC(C)Oc1cccc(C(=O)Nc2ncn[nH]2)c1 | 50µM* | ? | -1 | 54% | / | -20%
Cn1cccc1CC(=O)N/N=C/c1cc([N+](=O)[O-])ccc1Cl | ? | ? | -28 | -2% | 3% | -21%
COC(=O)C/C=C1\c2ccc3c(c2[C@@H](OC)[C@@H]1C)OCO3 | / | / | / | / | -2% | /
CC1CCN(S(=O)(=O)c2ccc(C(=O)Nc3nnc(C4=COCCO4)o3)cc2)CC1 | ? | / | 0 | 48% | / | -7%
N#CC1=C(N)n2c(s/c(=C\c3cccs3)c2=O)=C(C#N)C1c1cccs1 (configuration not stated) | -4% | -7% | -56* | 20% | ? | -19%
O=[N+]([O-])c1cccnc1Sc1n[nH]c(-c2ccc(Cl)cc2)n1 | -4% | 47% | 0 | 21% | -1% | -13%
COc1ccc(C2Nc3cccc4cccc(c34)N2)cc1Br | 45µM* | / | 3 | ? | / | 40µM*
CCCN1C(=O)c2ccccc2NC1c1ccc(OC)c(COc2ccc([N+](=O)[O-])c(C)c2)c1 (configuration not stated) | / | / | / | -20%[57 µM] | / | ?
CCCC(=O)Nc1ccc(N2CCOCC2)cc1 | 8% | -15%[11.4 µM] | 5 | 26% | -5% | -12%[11.4 µM]
O=C(O)CCCNc1cc(N2CCN(C3CCCCC3)CC2)c2noc3c2c1C(=O)c1ccccc1-3 | 32µM* | / | / | 22µM* | / | 35µM*
O=C(c1ccc(CS(=O)c2ccccc2Cl)o1)N1CCN(c2ccccc2F)CC1 (configuration not stated) | -32% | / | / | 51% | / | -8%
SMILES | BAZ2B inh | L3MBTL1 block | PI5P4K alpha inh | HP1b chromo inh | JMJD2E inh | JMJD2A Tudor
CC(=O)N1CCc2cc(Br)cc(S(=O)(=O)N3CCN(c4cccc(C)c4)C(C)C3)c21 (configuration not stated) | ? | / | / | -3% | / | ?
Cc1c(C)n(CC(O)CN2CCCCCC2)c2ccccc12 (configuration not stated) | ? | -6% | 3 | -8% | ? | ?
O=C(O)CCC(=O)Nc1ccccc1Oc1ccccc1 | -21% | 0%[11.4 µM] | 3 | 1% | -8% | 20µM*
CCOc1ccc(OCC)c(NC(=O)c2ccc(-c3ccccc3)s2)c1 | 6% | / | / | 85% | / | 20%
Cc1cccc(NC(=O)CN2CCN(C(=O)CNC(=O)c3ccc(-c4ccccc4)cc3)CC2)c1C | / | / | -7 | / | / | /
Cc1ccc(S(=O)(=O)C(CNC(=O)COc2ccccc2)c2cccs2)cc1 (configuration not stated) | ? | / | / | 20µM* | / | 25µM*
Clc1cccc(OCCCn2ccnc2)c1 | -8% | -4% | -1 | 11% | / | -9%
COC(=O)c1ccccc1NC(=O)CNc1cc(OC)c(OC)cc1C | 45µM* | -14% | -5 | -23% | ? | ?
COc1ccc(C(=O)NCC(c2ccc(N(C)C)cc2)N2CCCC2)cc1 (configuration not stated) | -37% | / | / | -7% | / | ?
Cc1ccc(N(CC(=O)Nc2cccc(Cl)c2C)S(=O)(=O)c2c(C)noc2C)cc1 | / | / | / | 35% | / | 0%
COc1cc(NC(C)CCCNC(C)C)c2ncccc2c1OC (configuration not stated) | / | / | -11 | ? | / | 0.89µM*
CCC12CN3CC(CC)(CN(C1)C3c1c(O)ccc3ccccc13)C2=O (configuration not stated) | -9% | -11% | -7 | 22% | 13µM* | -7%
O=C(NCCc1c[nH]c2ccccc12)[C@H]1C[C@@H]1[C@H](NP(=O)(c1ccccc1)c1ccccc1)c1ccccc1 | / | / | / | / | -7% | /
COc1[nH]c(/N=C/c2ccccc2)c(C#N)c1C#N | ? | -7% | ? | -32% | ? | 45µM*!
CCc1cnc2c(c1SCc1ccccc1C)c(=O)n(C)c(=O)n2C | -4% | / | / | 3% | / | -6%
Cc1ccc(S(=O)(=O)Cc2sc3ccccc3[n+]2C)cc1 | 50µM* | / | / | 14% | ? | 22µM*
COc1cccc(/C=N/n2c(-c3cc(C)[nH]n3)n[nH]c2=S)c1O | ? | -8% | 8 | 10% | ? | 2.8µM*
C=C1CCN(C(Cc2ccccc2)C(=O)O)S(=O)(=O)c2ccccc21 (configuration not stated) | / | / | / | 35% | / | 1%
Cc1ccc(CNC(=O)C(=O)Nc2c3c(nn2-c2ccc(F)cc2)CSC3)cc1 | -1% | / | / | 35% | / | -1%
CCCNc1[nH]c(=O)n(C)c(=O)c1N=O | -38%[57.1 µM] | 2% | ? | 0% | -2% | 50µM*
